# Laboratory results published in PubChem BioAssay (NCI).
# This is part of a sample that, as a whole, favours compounds with a hit. Of some 79,000 tested, about 15% had one in any assay. Unmarked numbers belong to inactive results. Activity calls are given as the source filed them. Cut-off read from the data, not from the text of the source: active = growth inhibition above about 70%; inactive = the rest.
# Assays:
# [1] = NCI Yeast Anticancer Drug Screen. Data for the rad52 strain (AID 147);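 note: 0% = growth of vehicle-treated control cultures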; conditions: S. cerevisiae rad52 mutant growth inhibition, stronger effect = higher value
# In short: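 Screen used a yeast mutant impaired in DNA repair. After compound exposure, growth was measured. Values reflect inhibition compared with vehicle-treated cells.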
# [2] = NCI Yeast Anticancer Drug Screen. Data for the wt1 strain (AID 149);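 note: 0% = growth of vehicle-treated wt1 cultures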; conditions: S. cerevisiae wt1 strain (SPY 50644) growth inhibition, stronger effect = higher value
# In short: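 Each compound is tested on wt1 yeast and the loss of growth versus vehicle gives the inhibition value.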
# [3] = NCI Yeast Anticancer Drug Screen. Data for the rad50EPP+ strain (AID 151);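 note: 0% = growth of vehicle-treated control cultures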; conditions: S. cerevisiae rad50 mutant strain, stronger effect = higher value
# In short: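 Exposing the rad50EPP+ strain to each compound, growth was compared with vehicle-only cultures to give inhibition.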
# [4] = NCI Yeast Anticancer Drug Screen. Data for the mgt1 strain (AID 153); conditions: S. cerevisiae mgt1 mutant growth inhibition, stronger effect = higher value
# In short: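 Genetically defined yeast (mgt1) treated with compound; inhibition of growth expressed against vehicle-treated controls.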
# [5] = NCI Yeast Anticancer Drug Screen. Data for the rad50 strain (AID 155);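 note: 0% = growth of vehicle-only cultures of the same strain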; conditions: S. cerevisiae rad50 strain growth inhibition, stronger effect = higher value
# In short: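 Vehicle-treated cultures provide the reference for the growth inhibition reported for compound-exposed, repair-deficient yeast.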
# [6] = NCI Yeast Anticancer Drug Screen. Data for the mec2-1 strain (AID 157); conditions: S. cerevisiae mec2-1 strain, stronger effect = higher value
# In short: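 Readout is yeast growth inhibition, normalised to vehicle-treated controls, in the mec2-1 strain exposed to compound.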
# [7] = NCI Yeast Anticancer Drug Screen. Data for the rad14 strain (AID 159);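 note: 0% = growth of vehicle-treated control cultures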; conditions: S. cerevisiae rad14 strain growth inhibition, stronger effect = higher value
# In short: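 Inhibition of growth is reported for a repair-deficient yeast mutant following compound treatment, calculated relative to cultures that received vehicle.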
# [8] = NCI Yeast Anticancer Drug Screen. Data for the sgs1 mgt1 strain (AID 161);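 note: 0% = growth of cultures given vehicle only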; conditions: S. cerevisiae sgs1 mgt1 strain, stronger effect = higher value
# In short: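 Percent growth inhibition was derived by comparing compound-exposed mutant yeast with vehicle-exposed cultures. The strain carries alterations in DNA damage repair.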
# [9] = NCI Yeast Anticancer Drug Screen. Data for the CLN2oe strain (AID 163);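 note: 0% = growth of vehicle-only control cultures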; conditions: S. cerevisiae CLN2oe strain, stronger effect = higher value
# In short: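 Values reflect how much compound exposure reduced yeast growth, referenced to vehicle-exposed cells. Assay organism is a strain with a defined genetic change affecting cell-cycle control.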
# [10] = NCI Yeast Anticancer Drug Screen. Data for the cln2 rad14 strain (AID 165);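 note: 0% = growth equal to vehicle treated cultures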; conditions: S. cerevisiae cln2 rad14 strain, stronger effect = higher value
# In short: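 Relative to vehicle controls, growth inhibition of compound-treated cln2 rad14 yeast was recorded.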
# [11] = NCI Yeast Anticancer Drug Screen. Data for the bub3 strain (AID 167); conditions: S. cerevisiae bub3 mutant strain, stronger effect = higher value
# In short: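 Mutant yeast screening strain plus compound; vehicle-treated cultures serve as the 0% inhibition reference.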
# [12] = NCI Yeast Anticancer Drug Screen. Data for the wt2 strain (AID 169); conditions: S. cerevisiae wt2 strain growth inhibition, stronger effect = higher value
# In short: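 Values express reduction in yeast growth under compound treatment, referenced to vehicle-treated cells.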
# [13] = NCI Yeast Anticancer Drug Screen. Data for the mlh1 strain (AID 171);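 note: 0% = growth of vehicle-treated control cultures of the same strain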; conditions: S. cerevisiae mlh1 strain growth inhibition, stronger effect = higher value
# In short: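 Steps: expose the defined-mutant yeast strain to compound; expose a parallel culture to vehicle; measure growth; express compound effect as inhibition relative to the vehicle culture.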
# [14] = NCI Yeast Anticancer Drug Screen. Data for the sgs1 strain (AID 173);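 note: 0% = growth of vehicle-only control cultures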; conditions: S. cerevisiae sgs1 mutant, stronger effect = higher value
# In short: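 Treat defined-mutant yeast with compound; measure growth; calculate inhibition relative to vehicle-treated cells.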
# [15] = NCI Yeast Anticancer Drug Screen. Data for the mlh1 rad18 strain (AID 175); conditions: S. cerevisiae mlh1 rad18 strain growth inhibition, stronger effect = higher value
# In short: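 Test agents were incubated with a yeast strain of defined genotype (DNA damage repair defect). Inhibition of growth was derived by comparison with vehicle-exposed cultures.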
# [16] = at 5.0 µM (retest, dose inferred, filed as 0.5)
# [17] = at 50.0 µM (retest, dose inferred, filed as 5.0)
compound,measurement,setting,value
CCCCN(CCC#N)c1ccc(/C=C/c2ccnc3ccccc23)cc1,growth inhibition,[1]; at 1.2 µM,-6%
same,growth inhibition,[1]; at 3.7 µM,-9%
same,growth inhibition,[1]; at 11.0 µM,-9%
same,growth inhibition,[1]; at 33.0 µM,63%
same,growth inhibition,[1]; at 100.0 µM,79% (active)
same,growth inhibition,[2]; at 1.2 µM,-6%
same,growth inhibition,[2]; at 3.7 µM,-10%
same,growth inhibition,[2]; at 11.0 µM,-13%
same,growth inhibition,[2]; at 33.0 µM,66%
same,growth inhibition,[2]; at 100.0 µM,85% (active)
same,growth inhibition,[3]; at 1.2 µM,-3%
same,growth inhibition,[3]; at 3.7 µM,7%
same,growth inhibition,[3]; at 11.0 µM,30%
same,growth inhibition,[3]; at 33.0 µM,38%
same,growth inhibition,[3]; at 100.0 µM,26%
same,growth inhibition,[4]; at 1.2 µM,-6%
same,growth inhibition,[4]; at 3.7 µM,-9%
same,growth inhibition,[4]; at 11.0 µM,0%
same,growth inhibition,[4]; at 33.0 µM,62%
same,growth inhibition,[4]; at 100.0 µM,76% (active)
same,growth inhibition,[5]; at 1.2 µM,-4%
same,growth inhibition,[5]; at 3.7 µM,-7%
same,growth inhibition,[5]; [16],36%
same,growth inhibition,[5]; at 11.0 µM,-6%
same,growth inhibition,[5]; at 33.0 µM,46%
same,growth inhibition,[5]; [17],30%
same,growth inhibition,[5]; at 50.0 µM,-15.1%
same,growth inhibition,[5]; at 100.0 µM,72% (active)
same,growth inhibition,[6]; at 1.2 µM,-9%
same,growth inhibition,[6]; at 3.7 µM,-10%
same,growth inhibition,[6]; [16],4%
same,growth inhibition,[6]; at 11.0 µM,-9%
same,growth inhibition,[6]; at 33.0 µM,45%
same,growth inhibition,[6]; [17],80% (active)
same,growth inhibition,[6]; at 50.0 µM,-6.1%
same,growth inhibition,[6]; at 100.0 µM,80% (active)
same,growth inhibition,[7]; at 1.2 µM,-8%
same,growth inhibition,[7]; at 3.7 µM,-10%
same,growth inhibition,[7]; at 11.0 µM,-5%
same,growth inhibition,[7]; at 33.0 µM,-1%
same,growth inhibition,[7]; at 100.0 µM,56%
same,growth inhibition,[8]; [16],-11%
same,growth inhibition,[8]; [17],77% (active)
same,growth inhibition,[8]; at 50.0 µM,14.9%
same,growth inhibition,[9]; at 1.2 µM,-8%
same,growth inhibition,[9]; at 3.7 µM,-14%
same,growth inhibition,[9]; at 11.0 µM,-22%
same,growth inhibition,[9]; at 33.0 µM,-23%
same,growth inhibition,[9]; at 100.0 µM,22%
same,growth inhibition,[10]; [16],2%
same,growth inhibition,[10]; [17],12%
same,growth inhibition,[10]; at 50.0 µM,-9.8%
same,growth inhibition,[11]; at 1.2 µM,-7%
same,growth inhibition,[11]; at 3.7 µM,-14%
same,growth inhibition,[11]; [16],-7%
same,growth inhibition,[11]; at 11.0 µM,-13%
same,growth inhibition,[11]; at 33.0 µM,-3%
same,growth inhibition,[11]; [17],73% (active)
same,growth inhibition,[11]; at 50.0 µM,-8.45%
same,growth inhibition,[11]; at 100.0 µM,53%
same,growth inhibition,[12]; at 1.2 µM,-9%
same,growth inhibition,[12]; at 3.7 µM,-12%
same,growth inhibition,[12]; at 11.0 µM,-1%
same,growth inhibition,[12]; at 33.0 µM,69%
same,growth inhibition,[12]; at 100.0 µM,83% (active)
same,growth inhibition,[13]; at 1.2 µM,-3%
same,growth inhibition,[13]; at 3.7 µM,-6%
same,growth inhibition,[13]; at 11.0 µM,10%
same,growth inhibition,[13]; at 33.0 µM,55%
same,growth inhibition,[13]; at 100.0 µM,76% (active)
same,growth inhibition,[14]; at 1.2 µM,-4%
same,growth inhibition,[14]; at 3.7 µM,-5%
same,growth inhibition,[14]; at 11.0 µM,17%
same,growth inhibition,[14]; at 33.0 µM,73% (active)
same,growth inhibition,[14]; at 100.0 µM,84% (active)
same,growth inhibition,[15]; [16],16%
same,growth inhibition,[15]; [17],74% (active)
same,growth inhibition,[15]; at 50.0 µM,11.7%
CCC(C)COC(=O)Nc1cccc(Cl)c1 (stereo unspecified),growth inhibition,[1]; at 1.2 µM,5%
same,growth inhibition,[1]; at 3.7 µM,6%
same,growth inhibition,[1]; at 11.0 µM,11%
same,growth inhibition,[1]; at 33.0 µM,59%
same,growth inhibition,[1]; at 100.0 µM,91% (active)
same,growth inhibition,[2]; at 1.2 µM,1%
same,growth inhibition,[2]; at 3.7 µM,-1%
same,growth inhibition,[2]; at 11.0 µM,0%
same,growth inhibition,[2]; at 33.0 µM,6%
same,growth inhibition,[2]; at 100.0 µM,99% (active)
same,growth inhibition,[3]; at 1.2 µM,6%
same,growth inhibition,[3]; at 3.7 µM,15%
same,growth inhibition,[3]; at 11.0 µM,39%
same,growth inhibition,[3]; at 33.0 µM,61%
same,growth inhibition,[3]; at 100.0 µM,72% (active)
same,growth inhibition,[4]; at 1.2 µM,-7%
same,growth inhibition,[4]; at 3.7 µM,0%
same,growth inhibition,[4]; at 11.0 µM,-8%
same,growth inhibition,[4]; at 33.0 µM,29%
same,growth inhibition,[4]; at 100.0 µM,99% (active)
same,growth inhibition,[5]; at 1.2 µM,9%
same,growth inhibition,[5]; at 3.7 µM,22%
same,growth inhibition,[5]; [16],-7%
same,growth inhibition,[5]; at 11.0 µM,25%
same,growth inhibition,[5]; at 33.0 µM,68%
same,growth inhibition,[5]; [17],54%
same,growth inhibition,[5]; at 50.0 µM,98.9% (active)
same,growth inhibition,[5]; at 100.0 µM,99% (active)
same,growth inhibition,[6]; at 1.2 µM,-5%
same,growth inhibition,[6]; at 3.7 µM,-10%
same,growth inhibition,[6]; [16],-1%
same,growth inhibition,[6]; at 11.0 µM,-34%
same,growth inhibition,[6]; at 33.0 µM,-1%
same,growth inhibition,[6]; [17],32%
same,growth inhibition,[6]; at 50.0 µM,98.1% (active)
same,growth inhibition,[6]; at 100.0 µM,98% (active)
same,growth inhibition,[7]; at 1.2 µM,3%
same,growth inhibition,[7]; at 3.7 µM,2%
same,growth inhibition,[7]; at 11.0 µM,2%
same,growth inhibition,[7]; at 33.0 µM,34%
same,growth inhibition,[7]; at 100.0 µM,99% (active)
same,growth inhibition,[8]; [16],-4%
same,growth inhibition,[8]; [17],53%
same,growth inhibition,[8]; at 50.0 µM,98.8% (active)
same,growth inhibition,[9]; at 1.2 µM,0%
same,growth inhibition,[9]; at 3.7 µM,1%
same,growth inhibition,[9]; at 11.0 µM,-7%
same,growth inhibition,[9]; at 33.0 µM,4%
same,growth inhibition,[9]; at 100.0 µM,99% (active)
same,growth inhibition,[10]; [16],-24%
same,growth inhibition,[10]; [17],1%
same,growth inhibition,[10]; at 50.0 µM,97.5% (active)
same,growth inhibition,[11]; at 1.2 µM,-2%
same,growth inhibition,[11]; at 3.7 µM,-4%
same,growth inhibition,[11]; [16],-14%
same,growth inhibition,[11]; at 11.0 µM,12%
same,growth inhibition,[11]; at 33.0 µM,27%
same,growth inhibition,[11]; [17],25%
same,growth inhibition,[11]; at 50.0 µM,98.6% (active)
same,growth inhibition,[11]; at 100.0 µM,99% (active)
same,growth inhibition,[12]; at 1.2 µM,-2%
same,growth inhibition,[12]; at 3.7 µM,-2%
same,growth inhibition,[12]; at 11.0 µM,-2%
same,growth inhibition,[12]; at 33.0 µM,82% (active)
same,growth inhibition,[12]; at 100.0 µM,99% (active)
same,growth inhibition,[13]; at 1.2 µM,-6%
same,growth inhibition,[13]; at 3.7 µM,-5%
same,growth inhibition,[13]; at 11.0 µM,-7%
same,growth inhibition,[13]; at 33.0 µM,57%
same,growth inhibition,[13]; at 100.0 µM,99% (active)
same,growth inhibition,[14]; at 1.2 µM,0%
same,growth inhibition,[14]; at 3.7 µM,2%
same,growth inhibition,[14]; at 11.0 µM,7%
same,growth inhibition,[14]; at 33.0 µM,87% (active)
same,growth inhibition,[14]; at 100.0 µM,99% (active)
same,growth inhibition,[15]; [16],-9%
same,growth inhibition,[15]; [17],69%
same,growth inhibition,[15]; at 50.0 µM,97.5% (active)
